# Experimental data from the supplement of paper PMC8728848.
# This excerpt belongs to a sample that is enriched for the strongest signals.
# Key:
# Assay in all cases: glycan array binding signal (z-score within array); higher = stronger binding
# Conditions in all cases: glycan notation: IUPAC condensed, linker removed
# [1] = system: Fuc(a1-3)[Neu5Ac(a2-3)]Gal(b1-4)GlcNAc(b1-3)GalNAc
# Procedure, shortened: (§1)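 Glycan array binding is given as a within-array Z-score, which can be read as non-binding when negative. The arrays, 3228 of them, came from the Consortium for Functional Glycomics database and were retained only where the protein sequence was available. Z-scores were averaged across arrays of the same protein sequence at different concentrations or buffers and across linkers.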
# Gal(a1-3)Gal(b1-3)GlcNAc = system: Gal(a1-3)Gal(b1-3)GlcNAc
# Procedure, shortened: as §1
# Fuc(a1-4)GlcNAc = system: Fuc(a1-4)GlcNAc
# Procedure, shortened: as §1
# Fuc(b1-3)GlcNAc = system: Fuc(b1-3)GlcNAc
# Procedure, shortened: as §1
# [2] = system: Gal(a1-3)Gal(b1-3)GlcNAc(b1-2)Man(a1-3)[Gal(a1-3)Gal(b1-3)GlcNAc(b1-2)Man(a1-6)]Man(b1-4)GlcNAc(b1-4)GlcNAc
# Procedure, shortened: as §1
# [3] = system: Gal(a1-3)Gal(b1-3)GlcNAc(b1-3)GalNAc
# Procedure, shortened: as §1
# Gal(a1-3)Gal(b1-3)Glc = system: Gal(a1-3)Gal(b1-3)Glc
# Procedure, shortened: as §1
# [4] = system: Gal(a1-3)Gal(b1-3)[Fuc(a1-4)]GlcNAc(b1-2)Man(a1-3)[Gal(a1-3)Gal(b1-3)[Fuc(a1-4)]GlcNAc(b1-2)Man(a1-6)]Man(b1-4)GlcNAc(b1-4)GlcNAc
# Procedure, shortened: as §1
# [5] = system: Gal(a1-3)Gal(b1-4)GlcNAc(b1-2)Man(a1-3)[Gal(a1-3)Gal(b1-4)GlcNAc(b1-2)Man(a1-6)]Man(b1-4)GlcNAc(b1-4)GlcNAc
# Procedure, shortened: as §1
# Chain of PILRb (Mus musculus), Q2YSF2 (Q2YSF2 entry or part of it): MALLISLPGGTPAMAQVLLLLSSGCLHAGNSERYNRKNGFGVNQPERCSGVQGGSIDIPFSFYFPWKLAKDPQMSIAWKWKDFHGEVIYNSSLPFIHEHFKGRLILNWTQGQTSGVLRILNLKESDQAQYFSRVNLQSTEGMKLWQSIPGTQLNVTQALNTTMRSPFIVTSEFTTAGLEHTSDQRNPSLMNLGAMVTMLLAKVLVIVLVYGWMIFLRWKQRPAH
# Chain of C3b (Homo sapiens), P01024 (P01024 23-667): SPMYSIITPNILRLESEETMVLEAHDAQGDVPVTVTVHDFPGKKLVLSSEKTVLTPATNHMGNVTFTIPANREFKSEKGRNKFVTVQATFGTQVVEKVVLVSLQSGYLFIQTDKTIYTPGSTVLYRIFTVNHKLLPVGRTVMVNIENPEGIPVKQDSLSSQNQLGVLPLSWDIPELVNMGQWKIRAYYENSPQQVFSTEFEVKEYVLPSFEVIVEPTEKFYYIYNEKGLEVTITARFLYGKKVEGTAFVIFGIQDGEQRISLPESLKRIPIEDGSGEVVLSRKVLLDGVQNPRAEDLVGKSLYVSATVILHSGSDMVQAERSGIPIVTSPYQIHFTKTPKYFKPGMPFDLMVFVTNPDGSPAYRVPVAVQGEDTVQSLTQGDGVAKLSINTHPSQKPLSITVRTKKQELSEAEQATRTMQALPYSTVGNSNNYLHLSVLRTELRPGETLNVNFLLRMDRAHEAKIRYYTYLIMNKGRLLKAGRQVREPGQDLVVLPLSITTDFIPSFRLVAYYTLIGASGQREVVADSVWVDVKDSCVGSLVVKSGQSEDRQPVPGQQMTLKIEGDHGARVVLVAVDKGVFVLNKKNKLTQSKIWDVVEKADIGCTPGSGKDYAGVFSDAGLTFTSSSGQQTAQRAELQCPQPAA
# Chain of Aggrecan (Rattus norvegicus), NP_071526 (chain, as listed by the source): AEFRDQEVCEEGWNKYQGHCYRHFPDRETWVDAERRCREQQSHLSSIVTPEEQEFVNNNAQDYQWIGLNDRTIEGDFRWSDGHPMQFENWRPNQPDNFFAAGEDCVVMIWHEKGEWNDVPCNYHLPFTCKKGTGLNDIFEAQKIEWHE
# Chain of Avaren (Actinomycete K97) (chain, as listed by the source): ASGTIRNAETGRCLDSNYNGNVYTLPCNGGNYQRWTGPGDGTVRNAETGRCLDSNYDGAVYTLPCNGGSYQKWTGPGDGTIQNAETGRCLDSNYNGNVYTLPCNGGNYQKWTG
# Chain of Neurocan (Homo sapiens), O14594 (O14594 other isoform, or with tags, fused parts or gaps): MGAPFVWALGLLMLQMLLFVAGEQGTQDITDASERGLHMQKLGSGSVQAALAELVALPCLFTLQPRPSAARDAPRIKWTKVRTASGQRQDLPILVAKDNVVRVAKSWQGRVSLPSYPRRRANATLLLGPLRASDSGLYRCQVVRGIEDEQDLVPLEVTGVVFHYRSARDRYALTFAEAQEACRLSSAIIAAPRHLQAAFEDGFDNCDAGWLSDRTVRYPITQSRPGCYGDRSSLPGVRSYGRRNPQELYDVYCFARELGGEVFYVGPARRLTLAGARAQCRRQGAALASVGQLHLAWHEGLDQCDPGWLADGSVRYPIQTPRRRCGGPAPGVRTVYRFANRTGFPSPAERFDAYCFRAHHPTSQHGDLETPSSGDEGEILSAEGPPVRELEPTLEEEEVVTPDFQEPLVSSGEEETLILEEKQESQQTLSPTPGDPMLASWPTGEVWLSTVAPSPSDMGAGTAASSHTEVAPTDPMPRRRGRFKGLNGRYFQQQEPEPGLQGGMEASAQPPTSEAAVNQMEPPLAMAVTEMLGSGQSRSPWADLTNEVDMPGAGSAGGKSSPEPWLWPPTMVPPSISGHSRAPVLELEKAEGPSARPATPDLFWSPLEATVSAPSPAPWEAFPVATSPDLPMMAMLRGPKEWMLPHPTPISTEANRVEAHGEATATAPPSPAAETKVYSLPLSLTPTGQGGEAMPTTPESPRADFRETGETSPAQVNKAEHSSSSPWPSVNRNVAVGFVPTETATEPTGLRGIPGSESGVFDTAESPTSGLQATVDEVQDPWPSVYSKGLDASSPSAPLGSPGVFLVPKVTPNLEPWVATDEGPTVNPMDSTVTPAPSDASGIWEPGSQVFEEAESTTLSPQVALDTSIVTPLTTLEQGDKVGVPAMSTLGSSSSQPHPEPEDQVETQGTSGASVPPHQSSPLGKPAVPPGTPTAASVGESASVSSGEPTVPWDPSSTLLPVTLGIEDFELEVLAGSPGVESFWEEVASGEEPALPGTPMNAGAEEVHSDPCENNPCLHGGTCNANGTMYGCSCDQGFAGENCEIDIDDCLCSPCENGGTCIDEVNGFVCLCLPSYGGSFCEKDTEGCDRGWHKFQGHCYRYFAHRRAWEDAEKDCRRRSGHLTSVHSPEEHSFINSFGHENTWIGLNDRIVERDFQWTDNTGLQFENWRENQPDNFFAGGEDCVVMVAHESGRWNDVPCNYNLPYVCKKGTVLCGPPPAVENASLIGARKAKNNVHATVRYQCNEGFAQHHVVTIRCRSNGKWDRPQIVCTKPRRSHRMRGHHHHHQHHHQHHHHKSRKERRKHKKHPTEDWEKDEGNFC
# Chain of SRLC (Mus musculus), Q8VIF6 (Q8VIF6 other isoform, or with tags, fused parts or gaps): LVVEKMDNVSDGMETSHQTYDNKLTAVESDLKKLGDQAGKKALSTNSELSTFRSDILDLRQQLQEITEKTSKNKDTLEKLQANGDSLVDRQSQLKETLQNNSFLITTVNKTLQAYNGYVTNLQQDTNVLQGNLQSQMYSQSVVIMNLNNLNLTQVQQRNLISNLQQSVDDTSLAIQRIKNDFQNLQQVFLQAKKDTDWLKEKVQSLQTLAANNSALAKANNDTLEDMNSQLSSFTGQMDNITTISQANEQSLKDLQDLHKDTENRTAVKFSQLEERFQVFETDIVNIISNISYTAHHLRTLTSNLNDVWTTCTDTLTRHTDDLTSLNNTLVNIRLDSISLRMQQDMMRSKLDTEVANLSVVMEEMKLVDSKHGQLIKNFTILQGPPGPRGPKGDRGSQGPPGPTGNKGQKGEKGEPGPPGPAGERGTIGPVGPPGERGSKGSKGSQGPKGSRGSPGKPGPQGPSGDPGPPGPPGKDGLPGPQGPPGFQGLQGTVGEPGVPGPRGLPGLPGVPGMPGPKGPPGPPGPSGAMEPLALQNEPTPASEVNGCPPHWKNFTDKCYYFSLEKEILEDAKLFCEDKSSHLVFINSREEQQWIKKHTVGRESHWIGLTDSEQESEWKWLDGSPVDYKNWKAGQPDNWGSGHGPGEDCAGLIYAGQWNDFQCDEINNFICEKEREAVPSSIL
# Chain of CHT (Homo sapiens) (chain, as listed by the source): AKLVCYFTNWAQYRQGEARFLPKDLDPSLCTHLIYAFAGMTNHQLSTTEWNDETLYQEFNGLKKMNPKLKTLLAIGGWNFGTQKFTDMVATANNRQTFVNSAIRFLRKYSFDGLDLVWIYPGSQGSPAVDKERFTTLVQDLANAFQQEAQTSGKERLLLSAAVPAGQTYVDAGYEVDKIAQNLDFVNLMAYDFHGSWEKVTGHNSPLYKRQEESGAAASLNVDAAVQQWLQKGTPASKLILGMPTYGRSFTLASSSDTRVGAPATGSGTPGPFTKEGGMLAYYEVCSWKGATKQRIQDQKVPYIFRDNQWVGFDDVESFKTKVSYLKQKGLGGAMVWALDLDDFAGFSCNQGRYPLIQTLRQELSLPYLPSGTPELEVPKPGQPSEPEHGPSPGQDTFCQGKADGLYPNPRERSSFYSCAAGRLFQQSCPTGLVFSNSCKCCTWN
substance,measurement,setting,value
"Aggrecan (Rattus norvegicus), NP_071526",glycan array binding signal (z-score),[1],0.658
same,glycan array binding signal (z-score),Gal(a1-3)Gal(b1-3)GlcNAc,-0.05
"C3b (Homo sapiens), P01024",glycan array binding signal (z-score),Fuc(a1-4)GlcNAc,3.19
same,glycan array binding signal (z-score),Gal(a1-3)Gal(b1-3)GlcNAc,1.35
"Siglec-8 (Homo sapiens), Q9NYZ4",glycan array binding signal (z-score),Fuc(a1-4)GlcNAc; mutation: R125K,2.97
"Neurocan (Homo sapiens), O14594",glycan array binding signal (z-score),Fuc(b1-3)GlcNAc,-0.101
CHT (Homo sapiens),glycan array binding signal (z-score),"Fuc(b1-3)GlcNAc; mutation: D138V, E140I",-0.132
"PILRb (Mus musculus), Q2YSF2",glycan array binding signal (z-score),[2],6.25
same,glycan array binding signal (z-score),[3],-0.312
"SRLC (Mus musculus), Q8VIF6",glycan array binding signal (z-score),Gal(a1-3)Gal(b1-3)Glc,-0.234
MpAFP RI GFP (Marinomonas primoryensis),glycan array binding signal (z-score),[4],2.56
Avaren (Actinomycete K97),glycan array binding signal (z-score),[5],-0.106
